# In PubChem BioAssay (NCATS):
# Results filed as inconclusive are left out. Entries that show only a call come without a potency. A number with no mark means an inactive call. Calls of active or inactive are those of the source. Calls come from the whole dose curve; as a rule, active = well fitted cell-killing curve with a large enough effect; inconclusive = small, poorly fitted or top-dose-only effect, or effect the other way; inactive = no such curve, though single readings can be large or run the other way.
# Test: Viability qHTS for spleen associated tyrosine kinase inhibitor (SYKi) naive MV4-11 cells (AID 1963823); note: nearly all actives have a fitted effect of over 40% in size
# Conditions: MV4-11 AML viability, CellTiter-Glo luminescence, 72 h; series mostly up to 45 µM
# From the text: Department of Medicine, Hematology/Oncology
# University Hospital Frankfurt, Germany.
# Trials have shown promising clinical activity of the selective SYK inhibitor entospletinib in patients with high expressing HOXA9/MEIS1 acute leukemias. As the development of resistance mechanisms is a common problem in the use of targeted drugs, we performed a chemical library screen to identify drug sensitivities in SYK inhibitor resistant AML cells. […] Glucocorticoids are potent immunosuppressants which work in part by inhibiting the transcription of cytokine genes.
# Described herein is a viability screen to look for activity in the SYK inhibitor naive cell line against four NCATS compound libraries (MIPE 5.0, NPC, NPACT, and Kinase) totaling 11372 compounds. Active hits were reacquired for confirmation and further secondary assay testing.
# SEQUENCE No. (e.g., 1, 2, 3, etc.); […] (e.g., Cells, Incubation, Reagent, etc.); VALUE; DESCRIPTION.
# 1; Media; 2uL; white, solid-bottom Corning assay plate.
# 2; Compounds; 23nL; Echo acoustic dispenser.
# 3; Cell; 5uL; 500 cells per well.
# 4: Incubation; 72hr; 37 C, 5% CO2, 95% humidity.
# 5; Reagent; 3uL; CellTiter-Glo reagent (Promega).
# 6; Incubation; 10min; room temperature.
# 7; Detection; Luminescence; ViewLux plate reader (PerkinElmer).
# NOTES (numbers refer to Sequence numbers above
# 1. Quantitative high-throughput screening (qHTS) of small molecule compounds was conducted on naive SYKi MV4-11 cell line.
# 2. Twenty-three nanoliter of small molecule compounds were added to each assay plates using the Echo acoustic dispenser (Beckman Coulter).
# 3. Cells were seeded into the assay plates at a final density of 500 cells in 5uL of media per well using the Multi-drop Combi dispenser.
# 4. Plates were covered with stainless steel gasketed lids and incubated for 72 hours at standard cell culture conditions.
# 5. Viability was assessed by adding 3uL of CellTiter-Glo detection reagent (Promega).
# 6. Plates were covered with gasket lids and incubated for 10 minutes at room temperature.
# 7. Luminescence was measured on a ViewLux plate reader (PerkinElmer).
# Potency is the fitted concentration of half-maximal effect.
Compound,Potency,viability (% of control)
Cc1c(NC(C)C)c(=O)n(-c2ccccc2)n1C,inactive,
C=C1CC[C@@]2(OC1)O[C@H]1CC3C4CC=C5C[C@@H](O[C@@H]6O[C@@H](C)[C@H](O)[C@@H](O)[C@H]6O)C[C@@H](O[C@@H]6O[C@H](C)[C@H](O)[C@H](O)[C@H]6O[C@@H]6O[C@@H](C)[C@H](O)[C@@H](O)[C@H]6O)[C@]5(C)C4CC[C@]3(C)[C@H]1[C@@H]2C (stereo not given in full),,70.4% [at 9.25 µM]
COc1ccc(CCN(C)CCCN2CCc3cc(OC)c(OC)cc3CC2=O)cc1OC,inactive,
CN(C)c1ccc(C2O[C@@H](c3ccccc3)C[C@H](c3ccccc3)O2)cc1 (stereo not given in full),inactive,
C[C@H]1[C@H](C)CC[C@]2(C(=O)O)CC[C@]3(C(=O)O)C(=CCC4[C@@]5(C)CC[C@H](O[C@@H]6O[C@@H](C)[C@H](O)[C@@H](O)[C@H]6O)C(C)(C)C5CC[C@]43C)[C@H]12 (stereo not given in full),inactive,
CCOc1ccccc1OCC1CNCCO1 (stereo not given),inactive,
C[C@@H]1C[C@H]2[C@@H]3C[C@H](F)C4=CC(=O)C(Cl)=C[C@]4(C)[C@@]3(F)[C@@H](O)C[C@]2(C)[C@@]1(O)C(=O)CO,4.73 µM (active),
Cc1c(C(=O)NCCCO)cnn1-c1nc(-c2cccc(C(F)(F)F)c2)cs1,14.6 µM (active),
CN(C)c1ccc(Nc2nc(N)n(C(=O)c3c(F)cccc3F)n2)cc1,3.66 µM (active),
CC(O)C(=O)O (stereo not given),inactive,
CCOCC(O)COc1ccc(NC(=O)CC[S+](C)C)cc1 (stereo not given),inactive,
CC1=NS(=O)(=O)c2cc(Cl)ccc2N1,inactive,
COC(=O)c1sccc1S(=O)(=O)Nc1ccc(Nc2ccccc2)cc1OC,5.17 µM (active),
O=C(NCCS(=O)(=O)c1ccc(C(F)(F)F)cn1)c1ccc(Cl)cc1,inactive,
C=C(C(=O)O)[C@@H]1CC[C@@]2(C)CC[C@@H](O)C(=C)C2C1 (stereo not given in full),inactive,
CN1[C@@H]2CCC[C@H]1CC(NC(=O)c1nn(C)c3ccccc13)C2 (stereo not given in full),inactive,
CCCCCCc1cccc(NC(=O)[C@H](N)CCP(=O)(O)O)c1,,90.5% [at 9.25 µM]
Nc1nc(N)nc(-c2cc(Cl)ccc2Cl)n1,inactive,
Cc1cnc(NC(=O)Nc2cc(Br)c(C)cc2OCC2CNCCO2)cn1 (stereo not given),0.731 µM (active),
CC1=CC(=O)OC(C)(CC(C)(O)C(=O)O)C1 (stereo not given),inactive,

Compound,Potency,viability (% of control)
C[n+]1ccccc1/C=N/O,inactive,
Cc1cccc(Nc2nc(N[C@@H]3CCCC[C@H]3N)ncc2C(N)=O)c1,0.934 µM (active),
CCCc1cc(C)[nH]c(=O)c1CNC(=O)c1cc(-c2ccnc(N3CCN(C)CC3)c2)cc2c1cnn2C(C)C,14.8 µM (active),
Cc1cc(-c2cc(OC(=O)c3ccccc3)ccc2Cl)cc2nnc(Nc3ccc(OCCN4CCCC4)cc3)nc12,2 µM (active),
COC(=O)C1=COC(OC2OC(CO)C(O)C(O)C2O)C2C1C=CC2(O)CO (stereo not given),inactive,
CN(CC(=O)N(Cc1ccc(C2CCCCC2)cc1)c1ccc(C(=O)O)cc1)S(=O)(=O)c1c(F)c(F)c(F)c(F)c1F,1.84 µM (active),
COC(=O)[C@H]1[C@H]2C[C@@H]3c4[nH]c5cc(OC)ccc5c4CCN3C[C@H]2C[C@@H](OC(=O)COc2ccc(OC)cc2)[C@@H]1OC,inactive,
O=C1CC2(CCCC2)CC(=O)N1CCCCN1CCN(c2ncccn2)CC1,9.44 µM (active),
C#Cc1cccc(Nc2nc3cc(C(=O)O)ccc3c3cncnc23)c1,5.17 µM (active),
O=C(CC1NCCC[C@H]1O)Cn1cnc2cc(Br)c(Cl)cc2c1=O (stereo not given in full),inactive,
C[C@@H]1O[C@@H](O[C@H]2[C@H](O)[C@@H](O)[C@H](O[C@H]3[C@H](O[C@H]4CC[C@@]5(C)C(=CC[C@@H]6C5CC[C@]5(C)[C@@H]7[C@H](C[C@@H]65)O[C@]5(CC[C@@](C)(CO[C@@H]6O[C@H](CO)[C@@H](O)[C@H](O)[C@H]6O)O5)[C@H]7C)C4)O[C@H](CO)[C@@H](O)[C@@H]3O)O[C@@H]2CO)[C@H](O)[C@H](O)[C@H]1O (stereo not given in full),0.618 µM (active),
CC(=O)c1[nH]cc(CCC(=O)O)c1CC(=O)O,0.231 µM (active),
CC[C@H](C)n1cc(C)c2c(C(=O)NCc3c(C)cc(C)[nH]c3=O)cc(-c3ccc(N4CCNCC4)nc3)cc21,7.42 µM (active),
Fc1ccc(C2CCNC[C@H]2COc2ccc3c(c2)OCO3)cc1 (stereo not given in full),16.4 µM (active),
C=C(C(=O)O)C1CCC2(C)CCC(O)C(=C)C2C1 (stereo not given),inactive,
CN(C)CCOc1ccc(/C(=C(/CCCl)c2ccccc2)c2ccccc2)cc1,14.8 µM (active),
Cc1cc(O)c(-c2ccc([C@@H](C)CN(C)C)cc2)c2c1[nH]c(=O)c1sccc12,0.0184 µM (active),
O=C(/C=C/c1ccc(O)c(O)c1)OC[C@H]1O[C@@H](OC2CCCCC2O)[C@H](O)[C@@H](O)[C@@H]1O (stereo not given in full),inactive,
CN(C)C(=O)Oc1ccc[n+](C)c1,inactive,
Cc1cncc2cccc(S(=O)(=O)N3CCCNC[C@@H]3C)c12,3.66 µM (active),
